Assay outcomes: PubChem, several laboratories
CCHF vOTU inh: CCHFV vOTU protease inhibition; AID 651958; Pep-AMC fluorescence; inhibition, % at 11.5 µM; 370,000 compounds, 0.55% hits
GDH-TPI counter-1: inhibits GDH-TPI coupling enzymes, artifact for Mtb FBA screen | GDH-TPI coupled enzyme counterscreen, NADH absorbance | inhibition, % at 4.8 µM | 360,000 compounds, 1.2% hits
BH1578 lux ind: quorum light induction in luxS cqsA deficient V. cholerae. 350,000 compounds, 0.16% hits. V. cholerae BH1578 lux reporter, luminescence, 6 h. activation, % at 18.7 µM; in the data active = activation mostly above about 9.7%, no sharp cut-off
Mtb FBA inh: inhibits M. tuberculosis FBA enzyme; P9WQA3; AID 588726; inhibition, % at 1 µM; 360,000 compounds, 2.3% hits; purified M. tuberculosis FBA, fluorescence read-out; in the data active = inhibition above about 27%
Target sequence (P9WQA3 whole entry, looked up): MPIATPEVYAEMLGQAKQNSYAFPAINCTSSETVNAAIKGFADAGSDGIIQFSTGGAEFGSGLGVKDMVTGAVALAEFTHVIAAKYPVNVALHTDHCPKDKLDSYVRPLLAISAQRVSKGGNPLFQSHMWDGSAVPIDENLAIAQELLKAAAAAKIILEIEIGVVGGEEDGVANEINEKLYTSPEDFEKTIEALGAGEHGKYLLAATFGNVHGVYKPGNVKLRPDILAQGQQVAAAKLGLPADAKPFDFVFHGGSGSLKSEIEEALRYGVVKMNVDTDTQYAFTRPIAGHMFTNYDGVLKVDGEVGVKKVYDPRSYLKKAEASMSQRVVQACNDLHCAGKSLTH
Mtb FBA inh conf: Mtb FBA inhibition, confirmed. purified M. tuberculosis FBA, fluorescence read-out. inhibition, % at 1 µM. shares compounds with Mtb FBA inh. 5,600 compounds, 78% hits; in the data active = inhibition above about 27%
GDH-TPI counter-2: counter-screen for M. tuberculosis FBA inhibitors: GDH-TPI coupled enzyme inhibition. inhibition, % at 1 µM. 5,600 compounds, 81% hits. shares compounds with Mtb FBA inh. AID 652141. GDH-TPI coupled enzyme counterscreen, fluorescence; in the data active = inhibition above about 10%
Numbers stand for hits; – = inactive; · = no result given; + = active, no number. The list is not random: actives were taken first. Their share in the collection is about 3.9%. Cut-off read from the data, not from the text of the source, unless noted: active = inhibition above about 30%; inactive = the rest.

SMILES	CCHF vOTU inh	GDH-TPI counter-1	BH1578 lux ind	Mtb FBA inh	Mtb FBA inh conf	GDH-TPI counter-2
CCCc1cc(=O)oc2c(C)c(OCC(=O)NC3CCN(Cc4ccccc4)CC3)ccc12	–	–	–	–	·	·
COc1cccc(C(=O)Nc2cc3c4c(c2)CC(=O)N4CCC3)c1	–	–	–	–	·	·
COc1ccc2c(c1)oc(=O)c1ccccc12	–	–	–	88	41	31
CCOCCCNC(=S)Nc1ccc2nc(N3CCOCC3)cc(C)c2c1	–	–	–	32	+	+
COc1ccc2nc3oc(C(=O)NC4CCN(Cc5ccccc5)CC4)cc3cc2c1	–	–	–	32.4	–	–
CC(C)CNS(=O)(=O)c1cc(C(=O)OC2CCOC2=O)c(Cl)cc1Cl (stereo not given)	–	–	–	–	·	·
CCOC(=O)c1c(C)[nH]c(C)c1S(=O)(=O)NCC(=O)Nc1ccccn1	–	–	–	–	·	·
COc1ccc(CCNC(=O)CSCc2ccc(Cl)cc2)cc1OC	–	–	–	–	·	·
CCC1Cc2c(nc(N)c3c(N)nc(N4CCOCC4)c(C#N)c23)O1 (stereo not given)	–	–	–	37	147	122
Oc1ccc(-c2nc3cnccn3c2Nc2ccc3c(c2)OCCO3)cc1	–	–	–	–	·	·
Cc1ccc(-n2c(SCC(=O)Nc3ccccc3-c3ccccc3)nnc2-c2ccco2)cc1	–	·	·	·	·	·
Cc1ccc(OCC(=O)N2C(C)CCCC2C)c([N+](=O)[O-])n1 (stereo not given)	–	–	–	–	·	·
Cc1cc(OC(C)C(=O)NCC2CCC(C(=O)O)CC2)c2c(C)cc(=O)oc2c1 (stereo not given)	–	–	–	86	195	190
Cc1ccc2nc3c(c(C(=O)OCC(=O)NC4CCS(=O)(=O)C4)c2c1)CCCC3 (stereo not given)	–	–	–	–	·	·
COC(=O)C1=CN(Cc2ccc(OC)c(OC)c2)C=C(C(=O)OC)C1c1cccc(O)c1	–	–	–	111	109	82
O=C(CCCCCN1C(=O)c2ccccc2C1=O)Oc1ccc2c3c(c(=O)oc2c1)CCC3	–	–	–	62	–	–
O=C1CN(Cc2ccccc2)C(=NCc2ccco2)S1	–	–	–	28	184	163
CC1(C)Cc2c(C#N)c(N3CCN(C(=O)c4ccco4)CC3)nc(Cc3ccccc3)c2CO1	–	–	·	–	·	·
Cc1cc(OC(C)C(=O)NCCCn2ccnc2)c2c(C)cc(=O)oc2c1 (stereo not given)	–	–	–	96	+	+
COc1cccc(-c2csc(NNC(=O)c3cccs3)n2)c1	–	–	–	64	28	14
CNc1nc(-c2cccs2)cc(C(F)(F)F)c1C#N	–	–	–	58	78	54
COc1ccc(-c2oc3ccccc3c2C(=O)Oc2ccccc2)cc1	–	–	–	91	29	27
COc1ccccc1-c1cc(NC=O)c2ncc(-c3ccc(S(C)(=O)=O)cc3)n2c1	–	–	–	104	+	+
O=C(N/N=C/c1sc(=O)n(Cc2ccc(Br)cc2)c1Cl)c1ccco1	–	–	–	–	·	·
Cc1ccc(NC(=O)C2CCCN(c3ncccn3)C2)cc1F (stereo not given)	–	–	–	–	·	·
SMILES	CCHF vOTU inh	GDH-TPI counter-1	BH1578 lux ind	Mtb FBA inh	Mtb FBA inh conf	GDH-TPI counter-2
CCc1ccc(-c2csc3ncn(Cc4ccc(C(=O)O)cc4)c(=O)c23)cc1	–	–	–	–	·	·
Cc1c(C)c2ccc(OCC(=O)NCc3ccccn3)cc2oc1=O	–	–	–	81.1	+	+
NC(c1csc(Nc2ccc(C(=O)c3ccccc3)cc2)n1)C1CCCCC1 (stereo not given)	–	–	–	–	·	·
CC(C)N1CCN(Cc2cc(F)ccc2-n2cccn2)CC1CCO (stereo not given)	–	–	–	37	106	82
COc1ccc(Cl)cc1Nc1cc(C)nc2ccccc12	–	–	–	–	·	·
CCCCN(CC)CCNC(=O)c1cc2c(=O)[nH]c3ccc(C)cc3c2s1	–	–	–	36	59	46
COCCCNCC(O)COc1cccc2[nH]c(C)cc12 (stereo not given)	–	–	–	–	·	·
CC1=C(C)CC(C(=O)Nc2nc(-c3ccc(C)cc3C)c(C)s2)C(C(=O)O)C1 (stereo not given)	–	–	–	–	·	·
CCCOc1ccc(N2C(=O)CC(S/C(N)=N/N=C(\C)c3cccs3)C2=O)cc1 (stereo not given)	–	–	–	–	·	·
CCOc1ccccc1Oc1coc2cc(O)ccc2c1=O	–	–	–	52.6	40.6	26.2
Cc1ccc(S(=O)(=O)/C(C#N)=C/c2c(N3CC(C)OC(C)C3)nc3ccccn3c2=O)cc1 (stereo not given)	–	–	–	–	·	·
COc1cc(Cn2c3ccc(NC(=O)CCc4ccc(O)cc4)cc3c(=O)n2C)ccc1F	–	–	–	111.0	168.7	125.4
O=S(=O)(NCCc1cn2ccccc2n1)c1ccc(-c2ccccc2)cc1	–	–	–	–	·	·
CN(C1CCCCC1)S(=O)(=O)c1cccc(C(=O)Nc2ccccn2)c1	–	–	–	–	·	·
COc1ccc2oc(C(=O)NC3CCCCC3)c(C)c2c1	–	–	–	28	41	27
COc1ccc(C(=O)/C=C/Nc2ccc([N+](=O)[O-])cc2C)cc1OC	–	–	–	88	83	75
CCCc1cc(=O)oc2cc(OC(C)C(=O)NCCCn3ccnc3)ccc12 (stereo not given)	–	–	–	–	·	·
O=c1c(-c2ccc(Cl)cc2)coc2c(CN3CCCCC3)c(O)ccc12	–	–	–	27	–	–
O=c1[nH]c2ccc(Cl)cc2c(O)c1Cc1ccccc1	–	–	–	34.8	+	192.6
c1cncc(-c2nc3ccccc3o2)c1	–	–	–	–	·	·
O=C(CSc1ccsc1[N+](=O)[O-])NCCc1ccc(Cl)cc1	–	–	–	–	·	·
CCN1CCN(c2cc(-c3ccccc3)nc3cc(-c4cccc(F)c4)nn23)CC1	–	–	–	42	76	53
Cc1cc2nc(-c3ccc(SCc4ccc(C(=O)O)cc4)nc3)[nH]c2cc1C	–	–	–	58	–	–
Cc1ccc(C(c2nc3ccccc3[nH]2)n2c(-c3ccccc3)nc3ccccc32)cc1 (stereo not given)	–	·	·	27.7	–	–
O=c1oc2ccccc2cc1-c1cn2cccnc2n1	–	45	–	29	+	196
SMILES	CCHF vOTU inh	GDH-TPI counter-1	BH1578 lux ind	Mtb FBA inh	Mtb FBA inh conf	GDH-TPI counter-2
Cc1ccccc1C(=O)Nc1ccc(C(=O)N/N=C/c2ccncc2)cc1	–	–	–	–	·	·
O=C(Nc1nccs1)c1ccc(-c2cccc([N+](=O)[O-])c2)o1	–	–	–	–	·	·
CC(C)Oc1ncnc2c1[nH]c1ccccc12	–	–	–	33	165	130
Cc1cc(/C=N/NC(=O)Cn2c3ccccc3c(=O)c3ccccc32)c(C)n1-c1ccc(Cl)cc1	–	–	–	82.8	143.6	119.3
O=C(COC(=O)c1ccccc1NCCO)NCCC1=CCCCC1	–	–	–	62.6	174.9	130.4
Cc1ccc(NC(=O)c2cc(F)c(F)cc2Cl)nc1	–	–	–	82.2	135.9	124.5
